We go through eight molecules from PubChem BioAssay (NCI).

About 83,000 compounds went through this panel and 20% of them were active in at least one assay; those are over-represented in the sample as a whole.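 Negative percent growth values reflect cell death: -40 means 40% of the cells present at the start died, and -100 means all died.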 A number with no mark means an inactive call. Calls of active or inactive are those of the source. How the source made its calls: active means growth percent below 10; inactive means the rest.

Among the test systems are SK-MEL-2 melanoma; SN12C renal; UO-31 renal; ACHN renal; A498 renal; MOLT-4 leukemia; SR leukemia; RPMI-8226 leukemia; OVCAR-8 ovarian; OVCAR-4 ovarian; SK-OV-3 ovarian; IGROV1 ovarian; OVCAR-3 ovarian; HS 578T breast; NCI/ADR-RES ovarian; EKVX NSCLC; TK-10 renal; CAKI-1 renal; CCRF-CEM leukemia; OVCAR-5 ovarian.
Test in all cases: NCI-60 one-dose screen, 48 h (100 = growth as untreated, 0 = no growth, -100 = all killed)
Holding throughout (details): 10 µM unless noted

Consider `O=Cc1ncc(-c2ccc(C(F)(F)F)cc2)c(NC2CCCCCC2)n1`, for which the growth is -79.8% [100 µM] (active) in the experiment on SK-MEL-2 melanoma; -87.4% [100 µM] (active) in the experiment with SN12C renal; -90.8% [100 µM] (active) with UO-31 renal; -99.5% [100 µM] (active) in the experiment on ACHN renal; -73.1% [100 µM] (active) with A498 renal; -60% [100 µM] (active) in the experiment on MOLT-4 leukemia. Further, the growth in the experiment on SR leukemia is -29.1% [100 µM] (active); with RPMI-8226 leukemia it was -35.1% [100 µM] (active); in the experiment with OVCAR-8 ovarian, -68.2% [100 µM] (active); in the experiment with OVCAR-4 ovarian, -73.8% [100 µM] (active); with SK-OV-3 ovarian, -13.7% [100 µM] (active); in the experiment with IGROV1 ovarian it was -68.3% [100 µM] (active). In addition, the growth was -94.5% [100 µM] (active) in the experiment on OVCAR-3 ovarian, -39.1% [100 µM] (active) with HS 578T breast and -69.8% [100 µM] (active) in the experiment on NCI/ADR-RES ovarian.
For the molecule `O=C(CN1CCN(c2ccc(Cl)cc2)CC1)N1CCN(c2nnc(-c3ccc(Cl)cc3)c(-c3ccc(Cl)cc3)n2)CC1`, the growth with EKVX NSCLC was 71.2%; with SN12C renal, 75.5%; in the experiment with UO-31 renal it was 37.9%; in the experiment on TK-10 renal, 102%; in the experiment on ACHN renal, 68.5%; with CAKI-1 renal, 168%. Moreover, the growth is 56.9% in the experiment with A498 renal; 10.4% in the experiment on CCRF-CEM leukemia; -40.9% (active) in the experiment with MOLT-4 leukemia; 8.48% (active) with RPMI-8226 leukemia; 103% in the experiment on OVCAR-5 ovarian; 74.2% in the experiment with OVCAR-4 ovarian. The growth in the experiment with SK-OV-3 ovarian is 111%; in the experiment on IGROV1 ovarian, 37.7%; in the experiment with OVCAR-3 ovarian, 78.4%; in the experiment with HS 578T breast, 71.7%; in the experiment on NCI/ADR-RES ovarian, 72.9%.
Regarding `O=C(CN1CCN(c2ccc(Cl)cc2)CC1)N1CCN(c2nnc(-c3ccccc3)c(-c3ccccc3)n2)CC1`, the growth in the experiment on EKVX NSCLC is 29.9%; with SN12C renal, 49.5%; in the experiment with UO-31 renal it was 14.6%; with TK-10 renal, 68.8%; in the experiment with ACHN renal, 39.3%; in the experiment with CAKI-1 renal it was 92.6%. For the same molecule, the growth in the experiment on A498 renal is 45.4%; in the experiment on CCRF-CEM leukemia, 20.4%; in the experiment on MOLT-4 leukemia, -35.1% (active); in the experiment on RPMI-8226 leukemia it was -23.4% (active); with OVCAR-5 ovarian, 86.4%; with OVCAR-4 ovarian it was 30.6%. Also, the growth in the experiment on SK-OV-3 ovarian was 85%; with OVCAR-3 ovarian, 40.9%; in the experiment with HS 578T breast it was 62.6%; with NCI/ADR-RES ovarian it was 39.2%.
In the case of `CCOC(=O)Nc1cc(-c2ccc(C)c(NS(C)(=O)=O)c2)nn2c(C)nnc12`, the growth was 13.5% in the experiment on SK-MEL-2 melanoma; 32% in the experiment with SN12C renal; -3.12% (active) in the experiment on TK-10 renal; 8.87% (active) with ACHN renal; 3.16% (active) in the experiment with CAKI-1 renal; -7.14% (active) in the experiment with A498 renal. In addition, the growth with CCRF-CEM leukemia was 24.5%; in the experiment with MOLT-4 leukemia, 18.9%; in the experiment on SR leukemia it was 24.9%; with RPMI-8226 leukemia, -20.4% (active); in the experiment with OVCAR-5 ovarian, 32.2%; in the experiment with OVCAR-4 ovarian, 22.8%. Besides, the growth in the experiment with SK-OV-3 ovarian is 4.31% (active); in the experiment on IGROV1 ovarian it was -45.6% (active); with OVCAR-3 ovarian, -10.4% (active); with HS 578T breast it was 9.38% (active); in the experiment with NCI/ADR-RES ovarian, 53.3%.
For `Cc1csc(C#Cc2cncc(O)c2)n1`, the growth was 108% in the experiment on SK-MEL-2 melanoma; 102% in the experiment with SN12C renal; 121% in the experiment with TK-10 renal; 117% in the experiment with ACHN renal; 93.8% in the experiment on CAKI-1 renal; 103% in the experiment on A498 renal. Besides, the growth in the experiment on CCRF-CEM leukemia was -8.24% (active); with MOLT-4 leukemia, 105%; in the experiment with SR leukemia, 110%; in the experiment on RPMI-8226 leukemia, 98.5%; in the experiment on OVCAR-8 ovarian it was 102%; in the experiment with OVCAR-5 ovarian, 90.9%. Further, the growth in the experiment on OVCAR-4 ovarian was 125%; in the experiment on SK-OV-3 ovarian it was 108%; with IGROV1 ovarian, -14% (active); in the experiment with OVCAR-3 ovarian, 111%; with HS 578T breast, 132%; in the experiment on NCI/ADR-RES ovarian, 113%.
Regarding `O=C1NC(=O)/C(=C\c2ccco2)S1`, the growth in the experiment on SK-MEL-2 melanoma is 105%; with SN12C renal it was 95.8%; in the experiment on UO-31 renal, 67.5%; in the experiment with ACHN renal, 100%; with A498 renal, 75.8%; with CCRF-CEM leukemia it was 95.9%. In addition, the growth was 111% in the experiment with MOLT-4 leukemia; 113% in the experiment on SR leukemia; 105% in the experiment with OVCAR-8 ovarian; 121% in the experiment with OVCAR-4 ovarian; 97.1% in the experiment with SK-OV-3 ovarian; 114% in the experiment with IGROV1 ovarian. The growth is 106% with OVCAR-3 ovarian and 103% in the experiment with NCI/ADR-RES ovarian.
Consider `O=C(/C=C/c1c(-c2ccccc2)[nH]c2ccccc12)S(=O)(=O)c1ccccc1`, for which the growth with EKVX NSCLC is 64.3%; with SN12C renal, 73.6%; in the experiment on UO-31 renal, 31%; in the experiment on TK-10 renal, 121%; in the experiment on ACHN renal, 71.8%; in the experiment on CAKI-1 renal, 200%. Besides, the growth was 53.8% in the experiment on A498 renal; 30.2% with CCRF-CEM leukemia; 20.4% in the experiment on MOLT-4 leukemia; 21.4% with RPMI-8226 leukemia; 100% with OVCAR-5 ovarian; 80.1% in the experiment on OVCAR-4 ovarian. Also, the growth with SK-OV-3 ovarian is 89.5%; with IGROV1 ovarian it was 51.8%; in the experiment on OVCAR-3 ovarian, 68.9%; with HS 578T breast, 90.1%.
Consider `CC(C)OP(=O)(OC(C)C)c1ncc(-c2ccc(C(F)(F)F)cc2)c(NC2CCCCCC2)n1`, for which the growth is -85.1% [33.3 µM] (active) in the experiment with SK-MEL-2 melanoma; -72.9% [33.3 µM] (active) with SN12C renal; 1.08% [33.3 µM] (active) in the experiment with TK-10 renal; -1.03% [33.3 µM] (active) with ACHN renal; -29.4% [33.3 µM] (active) with CAKI-1 renal; -94% [33.3 µM] (active) with A498 renal. In addition, the growth is -46.2% [33.3 µM] (active) with MOLT-4 leukemia; -30.3% [33.3 µM] (active) in the experiment with SR leukemia; -40.7% [33.3 µM] (active) in the experiment on RPMI-8226 leukemia; 0.0612% [33.3 µM] (active) in the experiment on OVCAR-8 ovarian; -89.1% [33.3 µM] (active) in the experiment on OVCAR-5 ovarian; 2.6% [33.3 µM] (active) in the experiment on OVCAR-4 ovarian. Besides, the growth in the experiment on SK-OV-3 ovarian was 8.69% [33.3 µM] (active); with IGROV1 ovarian, -11.2% [33.3 µM] (active); with OVCAR-3 ovarian, -96.8% [33.3 µM] (active); in the experiment on HS 578T breast, -30.1% [33.3 µM] (active); with NCI/ADR-RES ovarian, 3.22% [33.3 µM] (active).
